HEK293 cAMP cs: qHTS Assay for Agonists of the Thyroid Stimulating Hormone Receptor: Activators of Intracellular cAMP Concentrations in Parental HEK 293. 73,000 tested, 2.5% active. Potency, µM (titrated, usually from 57.1 µM), without a hit: at the top dose activation, most hits filed as activators. parental HEK293 CNG cAMP sensor, membrane potential fluorescence; active means well fitted activation curve with a large enough effect; inconclusive means small, poorly fitted or top-dose-only effect; inactive means no such curve, though single readings can be large or run the other way; further: % of control where 0% means no effect; nearly all actives have a fitted effect of over 55% in size
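Counterscreen for endogenous-receptor signalling: CNG-channel HEK 293 cells report cAMP rise by membrane depolarization. After 60 min dye equilibration with 100 uM RO 20-1724, compounds incubated 30 min before bottom-read fluorescence at 590 nm.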
GBA mod: Glucocerebrosidase | Potency, µM | 48,000 tested, 1.1% active | AID 360, 2006 | purified enzyme, resorufin glucoside fluorescence (screen aimed at inhibitors), 20 min; in the data active means potency below about 15 µM; inconclusive means mostly about 16 µM to 33 µM;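 further: the screen sought inhibitors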
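Wild-type enzyme at 0.2 nM final in 50mM citric acid/KH2PO4, 10mM sodium taurocholate, 0.01% tween-20, pH 5.9, with resorufin beta-D-glucopyranoside at 30 uM final. Compounds titrated, 20 min at RT, red fluorescence read; AC50 from titration.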
TSHR ag: qHTS Assay for Agonists of the Thyroid Stimulating Hormone Receptor; Potency, µM (series often up to 57.1 µM), for the others: at the top dose activation, most hits filed as activators; HEK293-CNG-TSHR cells (CNG channel as cAMP sensor), membrane potential dye, cAMP; 73,000 tested, 0.48% active; Thyrotropin receptor (Homo sapiens), P16473; active means well fitted activation curve with a large enough effect in the main read-out, with a control signal flat, not every such curve was filed as active; inconclusive means small, poorly fitted or top-dose-only effect, or a change in a side signal; inactive means no such curve, though single readings can be large or run the other way; % of control where 0% means no effect;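 further: the control signal comes from parental cells without the receptor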
Target sequence (P16473 whole entry, looked up): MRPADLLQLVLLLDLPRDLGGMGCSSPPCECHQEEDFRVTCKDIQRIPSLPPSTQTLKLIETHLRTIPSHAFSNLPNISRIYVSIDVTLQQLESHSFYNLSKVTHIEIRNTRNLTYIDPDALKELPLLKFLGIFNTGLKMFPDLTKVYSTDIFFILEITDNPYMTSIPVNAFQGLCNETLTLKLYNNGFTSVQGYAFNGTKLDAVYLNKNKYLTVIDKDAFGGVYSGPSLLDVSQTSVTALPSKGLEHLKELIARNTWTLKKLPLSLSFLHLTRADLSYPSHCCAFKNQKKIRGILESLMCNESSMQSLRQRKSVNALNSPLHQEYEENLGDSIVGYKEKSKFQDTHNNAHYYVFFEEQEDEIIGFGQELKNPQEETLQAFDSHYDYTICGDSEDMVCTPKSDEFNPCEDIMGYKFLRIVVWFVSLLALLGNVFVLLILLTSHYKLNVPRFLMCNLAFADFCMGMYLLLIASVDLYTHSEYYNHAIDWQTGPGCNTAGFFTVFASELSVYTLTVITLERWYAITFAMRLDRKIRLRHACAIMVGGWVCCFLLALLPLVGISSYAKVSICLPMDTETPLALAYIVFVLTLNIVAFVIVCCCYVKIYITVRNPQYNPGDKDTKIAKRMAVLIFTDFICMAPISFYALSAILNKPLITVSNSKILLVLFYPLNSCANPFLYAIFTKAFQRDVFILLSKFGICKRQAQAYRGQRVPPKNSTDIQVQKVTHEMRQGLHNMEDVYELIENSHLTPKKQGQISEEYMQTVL
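HEK 293 cells stably expressing TSHR and a modified CNG channel, with CNG-only parental cells as counterscreen, were preloaded 60 min at room temperature with membrane potential dye containing 100 uM RO 20-1724. Compound exposure was 30 min, and depolarization was read as fluorescence at 590 nm.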
PK Bst: Pyruvate Kinase; purified pyruvate kinase, luminescence ATP production; ribose 5-phosphate activator present at AC10; Potency, µM; 51,000 tested, 1.2% active; in the data active means potency below about 11 µM; inconclusive means mostly about 12 µM to 25 µM;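 the screen sought inhibitors and activators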;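 further: scaled between full activation by ribose 5 phosphate and full inhibition by luteolin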
Active calls of the source: *; i = inactive; ? = inconclusive; nt = no result given; [ ] = dose if it differs, or a comment. An excerpt weighted towards active compounds, which were near 4% of everything screened. Potency means the concentration at half of the fitted maximal effect.

SMILES	HEK293 cAMP cs	GBA mod	TSHR ag	PK Bst
COC(=O)[C@@]1(Cc2ccc(OC)cc2)[C@H]2c3cc(C(=O)N4CCCC4)n(CCCNc4ncc(C(F)(F)F)cc4Cl)c3C[C@H]2CN1C(=O)c1ccccc1	17.3%	nt	4.4%	nt
Cn1c(CSc2ccccc2)c(C#N)c2ccccc21	25.1µM*	>76.9	?	>57
COC(=O)[C@@]1(Cc2ccc(OC)cc2)[C@H]2c3cc(C(=O)N4CCCC4)n(Cc4cc(F)cc5c4OCOC5)c3C[C@H]2CN1C(=O)c1ccccc1	3.98µM*	nt	?	nt
O=C(c1noc2c1CCc1ccccc1-2)N1CCCc2ccccc21	25.1µM*	>76.9	?	>57
CC(=O)c1ccc(C2C=CC(O)C(CO)O2)cc1 (stereo unspecified)	-0.6%[11.4 µM]	nt	-8.6%[11.4 µM]	nt
Cc1ccc(S(=O)(=O)Nc2ccc(O)c(C(=O)O)c2)c(C)c1	-5.0%	nt	1.7%	nt
Fc1ccc(-c2nc3n(n2)Cc2ccccc2-3)cc1	9.9%	>76.9	10.2%	2.51*
CC(C)CCn1c(N)c(S(=O)(=O)c2cccs2)c2nc3ccccc3nc21	13.3%	>76.9	12.6µM*	>57
COc1cccc(-c2nc(-c3ccccc3)no2)c1	8.4%	i	9.7%	8.99*
O=C(c1ccco1)c1nnn(Cc2ccccc2)c1-c1ccccc1	31.6µM*	nt	?	nt
COC(=O)c1ccc(OCc2nc(N)nc(N3CCOCC3)n2)cc1	5.8%	>76.9	nt	>57
COc1ccc(-c2cc3nc(C)cc(NCCO)n3n2)cc1	10.8%	>76.9	-1.6%	?
O=C1CC(c2ccc(F)cc2)Cc2nc(N3CCOCC3)ncc21 (stereo unspecified)	7.8%	>76.9	17.4%	>57
O=C1c2c(O)cc(O)cc2O[C@@H](c2ccc(O)c(O)c2)[C@H]1O	8.8%	nt	12.9%	nt
CCOC(=O)C1=C(C)NC(=O)NC1C1CC=CCC1 (stereo unspecified)	5.1%	>76.9	-12.8%	>57
COC(=O)[C@@]1(Cc2ccc(OC)cc2)[C@H]2c3cc(C(=O)N4CCCC4)n(Cc4ccc(C)o4)c3C[C@H]2CN1C(=O)c1ccccc1	3.16µM*	nt	?	nt
Cc1cccc(NC(=O)c2cc(-c3ccco3)nc3ccccc23)n1	25.1µM*	>76.9	?	>57
COc1ccc(C)cc1NC(=O)CSc1nnc(-c2cc3cccc(OC)c3o2)n1N	15.8µM*	>76.9	?	>57
O=C(Cn1cnc2c(oc3ccccc32)c1=O)N1CCCc2ccccc21	0.0%	>76.9	1.7%	i
COC(=O)C1=C(N)OC2=C(C(=O)CC(C)(C)C2)C1c1cccs1 (stereo unspecified)	3.16µM*	nt	?	nt
CN1CCN(S(=O)(=O)c2ccc(N(C)Cc3cccs3)nc2)CC1	-1.3%	4.48*	-1.0%	>57
CCCCn1c(=N)n(CC(O)COc2ccc(C)cc2)c2ccccc21 (stereo unspecified)	15.8µM*	10.6*	?	>57
Cc1cc(C)cc(OCC(=O)Nc2cccc(-c3nnc(-c4ccco4)o3)c2)c1	25.1µM*	>76.9	?	>57
Cc1ccc(NC(=O)Nc2cccs2)cc1	1.3%	nt	-8.4%	nt
CN1C[C@@H](O)[C@@H](O)[C@@H](O)[C@@H]1CO	-5.0%	nt	-2.6%	nt
SMILES	HEK293 cAMP cs	GBA mod	TSHR ag	PK Bst
COCCn1c(CN2CCN(c3ccc(OC)cc3)CC2)nc2c1c(=O)n(C)c(=O)n2C	3.4%	>76.9	9.6%	>57
O=C(c1ccccc1)N1CCN(Cc2ccccc2Br)CC1	-2.6%	>76.9	-9.1%	>57
c1ccc(-c2oc3ncnc(NCCN4CCOCC4)c3c2-c2ccccc2)cc1	18.5%	13.3*	nt	>57
C=CCn1c(COc2ccc(F)cc2)nnc1SCC(=O)NC(=O)NCc1ccco1	10.0%	15.2*	3.5%	>57
Cc1ccc(-c2nc(C(=O)NC3CCCCCC3)no2)cc1	20µM*	nt	?	nt
COc1ccccc1-c1nc(-c2cccc(C)c2)no1	17.5%	>76.9	-4.7%	9.44*
COc1ccc(-c2noc(-c3ccccc3F)n2)cc1	11.7%	nt	-0.3%	nt
CN(CCc1ccccn1)c1ccc2c(c1)Cc1ccccc1-2	-0.9%[11.4 µM]	nt	-0.7%[11.4 µM]	nt
O=CN1CCN(C[C@H](O)CN2CCCCC2)CC1	-3.9%[11.4 µM]	nt	8.1%[11.4 µM]	nt
O=C1CC(c2cccc(Cl)c2)Cc2nc(N3CCOCC3)ncc21 (stereo unspecified)	5.01µM*	i	?	>57
C=CCNS(=O)(=O)c1ncnc2nc[nH]c12	0.9%[11.4 µM]	nt	1.8%[11.4 µM]	nt
CC1(C)[C@@H]2CC[C@@]1(CS(=O)(=O)Nc1ccccc1)C(=O)C2	-7.0%[11.4 µM]	nt	-2.5%[11.4 µM]	nt
Cc1ccc(Cn2nnc3c(=O)[nH]c(C4CCN(S(=O)(=O)c5ccc(C)cc5)CC4)nc32)cc1	17.3%	13.9*	5.8%	>57
Cc1ccc(C(c2nnnn2C(C)(C)C)N2CCN(C3CCCC3)CC2)cc1 (stereo unspecified)	?	nt	?	>57
CCOc1ccc(OCc2cccc(C(=O)N3CCCC3)c2)cc1	12.1%	>76.9	21.2%	?
Cc1cccn2cc(CCNC(=O)c3ccc(Br)o3)nc12	31.6µM*	nt	?	nt
O=C(N/N=C1/C[C@@H](O)[C@@H](O)[C@@H]2[C@H]3C(=O)N(c4ccc(F)cc4F)C(=O)[C@@H]3CC[C@@H]12)OCc1ccccc1	0.2%[11.4 µM]	nt	0.2%[11.4 µM]	nt
Cc1ccc(C(=O)CSc2nc(C)cc(SCc3nnc(-c4ccccc4)o3)n2)cc1	7.94µM*	>76.9	?	>57
N#Cc1ccc(CN2CCCC3(CCN(S(=O)(=O)c4ccccc4)CC3)C2)cc1	12.6µM*	nt	?	nt
C(=N\n1cnnc1)/c1cccc2ccccc12	4.9%	14.3*	nt	>57
O=C(CCCCCn1c(=S)[nH]c2cc3c(cc2c1=O)OCO3)N1CCN(C2CCCCC2)CC1	-27.6%	0.896*	-37.0%	>57
O=C(C1CCCCC1)N1CCCC(c2nc3c(nnn3Cc3ccccc3)c(=O)[nH]2)C1 (stereo unspecified)	?	nt	?	>57
O=c1[nH]cc(CS(=O)(=O)Cc2c[nH]c(=O)[nH]c2=O)c(=O)[nH]1	-3.9%[11.4 µM]	nt	-1.5%[11.4 µM]	nt
COc1ccc(Nc2nc(C)c3ccccc3n2)cc1	4.0%	>76.9	5.1%	?
O=S(=O)(N1CCCCC1)n1c(Cc2ccccc2)nc2ccccc21	31.6µM*	nt	?	>57
SMILES	HEK293 cAMP cs	GBA mod	TSHR ag	PK Bst
CCOc1ccccc1N1CCN(S(=O)(=O)c2cccs2)CC1	10µM*	>76.9	?	>57
CCN(C(=O)c1c(-c2ccccc2)noc1C)c1ccccc1	7.8%	>76.9	10µM*	>57
CC1(C)N=C(N)N=C(N)N1c1cccc(OCc2cccc(N)c2)c1	14.0%[11.4 µM]	nt	-8.6%[11.4 µM]	nt
CCC(SC1=Nc2ccccc2C2=NC(CC(C)C)C(=O)N12)C(=O)Nc1ccc2c(c1)OCO2 (stereo unspecified)	15.8µM*	nt	?	>57
COC(=O)c1ccc(CSc2nc(-c3ccc(OC)cc3)nc3c2c(=O)n(C)c(=O)n3C)o1	10.6%	>76.9	5.3%	>57
Cc1noc(C)c1C(=O)N1CCC2(CC1)CCN(C(c1ccccc1)c1ccccc1)CC2	22.4%	nt	31.6µM*	nt
CCOC(=O)Nc1nc(-c2ccccc2)c(C)s1	-6.2%[11.4 µM]	nt	4.6%[11.4 µM]	nt
O=C(NCCO)c1ccc(Cc2nc3ccccc3[nH]2)cc1	-5.3%	nt	-6.5%	nt
O=C(c1ccco1)N1CCC[C@@]2(CCN(C(c3ccccc3)c3ccccc3)C2)C1	15.8µM*	nt	?	nt
[O-][N+]1(CC[N+]2([O-])CCCCC2)CCCCC1	-3.2%[11.4 µM]	nt	7.5%[11.4 µM]	nt
COc1nc(-c2ccccc2)ccc1-c1noc(COc2ccccc2)n1	31.6µM*	>76.9	?	>57
CCc1c(C)nc2cc(-c3cc(OC)cc(OC)c3)nn2c1N1CCCC1	20µM*	>76.9	?	>57
Cc1ccc(-c2nc(C#N)c(NCc3ccco3)o2)cc1	13.3%	>76.9	-10.5%	>57

From PubChem BioAssay
